# This is a sample that favours compounds with a hit; in the whole collection about 3.2% have one here.
# A3G deaminase: APOBEC3G DNA deaminase inhibitors, primary screen, biochemical, fluorescence, single-stranded DNA substrate, uHTS. recombinant A3G, ssDNA deamination FAM/TAMRA fluorescence. inhibition, % at 20 µM. hit rate 0.28% among 330,000. AID 493012, 2011;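 active = inhibition of at least 40% at 20 µM, with no more than 30% in the related APOBEC3A deaminase screen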;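 also: plate controls were DMSO wells with A3G for no effect and wells lacking A3G enzyme for full effect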
# NTR1 ag: agonists of human NTR1, primary screen, imaging, U2OS cells, beta-arrestin-GFP, high content; Neurotensin receptor type 1 (Homo sapiens), P30989; NTR1-U2OS beta-arrestin-GFP spot imaging, agonist mode; hit rate 0.17% among 330,000; activation, % at 20 µM;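 active = activation at or above 40% of the spot to cytoplasm intensity ratio, with at least 20 cells analyzed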;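 also: 0% = DMSO without peptide and 100% = 100 nM NTR1 peptide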
# A3A deaminase: APOBEC3A ssDNA deaminase inhibitors, primary screen, selectivity assay for APOBEC3G inhibitor project, biochemical, FAM/TAMRA oligo cleavage fluorescence. recombinant A3A, FAM/TAMRA ssDNA deamination fluorescence. AID 493011, 2011. inhibition, % at 20 µM. hit rate 0.41% among 330,000. DNA dC->dU-editing enzyme APOBEC-3A (Homo sapiens), P31941;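 active = at least 40% inhibition at 20 µM here, with at most 30% in a related deaminase screen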;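 also: plate controls were A3A with DMSO for no effect and wells lacking A3A enzyme for full effect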
# AHR act: AHR activators, primary screen, cell-based, luminescence, luciferase reporter, human | activation, % at 5 µM | Aryl hydrocarbon receptor (Homo sapiens), P35869 | AHR-responsive luciferase reporter cells | hit rate 2.5% among 320,000; in the data active = activation above about 47%;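 also: 0% = vehicle wells and 100% = reference agonist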
# Target sequence (P35869 whole entry, looked up): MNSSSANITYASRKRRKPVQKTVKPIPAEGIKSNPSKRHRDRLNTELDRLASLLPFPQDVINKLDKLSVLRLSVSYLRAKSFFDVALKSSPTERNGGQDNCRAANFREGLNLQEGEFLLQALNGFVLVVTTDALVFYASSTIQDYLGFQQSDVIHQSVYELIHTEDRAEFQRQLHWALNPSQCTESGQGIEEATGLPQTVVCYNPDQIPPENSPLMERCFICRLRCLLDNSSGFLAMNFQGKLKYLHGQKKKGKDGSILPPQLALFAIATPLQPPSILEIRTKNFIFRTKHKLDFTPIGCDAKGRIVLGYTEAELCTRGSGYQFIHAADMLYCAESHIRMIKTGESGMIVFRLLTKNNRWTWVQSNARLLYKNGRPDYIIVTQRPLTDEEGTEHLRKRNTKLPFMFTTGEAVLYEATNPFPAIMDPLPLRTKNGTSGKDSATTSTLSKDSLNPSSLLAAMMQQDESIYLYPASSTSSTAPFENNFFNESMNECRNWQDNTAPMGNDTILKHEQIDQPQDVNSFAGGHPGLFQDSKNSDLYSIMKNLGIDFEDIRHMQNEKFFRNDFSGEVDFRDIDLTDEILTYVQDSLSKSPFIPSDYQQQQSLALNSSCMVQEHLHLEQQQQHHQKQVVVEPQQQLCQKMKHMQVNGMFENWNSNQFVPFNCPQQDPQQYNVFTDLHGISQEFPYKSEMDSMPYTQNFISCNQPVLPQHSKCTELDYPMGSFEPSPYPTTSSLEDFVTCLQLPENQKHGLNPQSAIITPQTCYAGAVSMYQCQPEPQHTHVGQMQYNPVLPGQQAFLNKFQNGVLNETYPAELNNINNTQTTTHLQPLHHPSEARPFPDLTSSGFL
# NTR1 ag conf: NTR1 agonists, single-dose retest, confirmation, imaging, U2OS cells, beta-arrestin-GFP, single concentration | hit rate 38% among 480 | activation, % at 20 µM | shares compounds with NTR1 ag | NTR1-U2OS beta-arrestin-GFP translocation imaging;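 active = mean activation at 20 µM of at least 40%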;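 also: 0% = DMSO without peptide and 100% = 100 nM NTR1 peptide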
# The depositor's hits bear a star; x = not tested or not shown.
SMILES,A3G deaminase,NTR1 ag,A3A deaminase,AHR act,NTR1 ag conf
CCOC(=O)N1CCC(NS(=O)(=O)c2cc(C(=O)OC)n(C)c2)CC1,-7,4,-1,-3,x
CN(CC(=O)Nc1ccc(F)c(F)c1F)C(=O)C1CCCC1,-9,-3,-2,12,x
CCCCCOC(=O)C1=C(C)Nc2nnnn2C1c1ccccc1Cl (configuration not stated),-3,58*,2,1,14
Cc1ccc(C(=O)/C=C/C(=O)c2ccc(C)cc2)cc1,4,42*,-1,0,73*
Cc1ccc(C2(c3ccc(C)cc3)NC(=O)N(CC(N)=O)C2=O)cc1,-1,-1,1,-3,x
Cc1cc(C)n(CCNC(=O)CC2C(=O)NCCN2Cc2ccccc2C(F)(F)F)n1 (configuration not stated),-5,-1,-1,0,x
COc1ccc(-c2sc3cc(OC)c(OC)cc3c2-c2ccc(O)cc2)cc1,-10,51*,-5,18,7
CCOC(=O)/C=c1\s/c(=C\c2ccc3cc(OC)ccc3c2)c(=O)n1CC(=O)NCC1CCCO1 (configuration not stated),-7,52*,-5,-2,45*
CCCCn1c(N)c(N(CC(C)C)C(=O)C2CCN(S(=O)(=O)c3ccc(C)cc3C)CC2)c(=O)[nH]c1=O,-2,-1,1,-2,x
O=C(COc1cccc(F)c1)Nc1nc(-c2ccncc2)cs1,14,1,4,10,x
Cc1ccn2cc(-c3ccc(NC(=O)c4ccco4)cc3)nc2c1,1,2,-2,-4,x

# Screening results as filed in PubChem BioAssay.
